An excerpt weighted towards active compounds, which were near 3.7% of everything screened.
ANO1 block: blocks the mouse calcium-activated chloride channel TMEM16A; HEK293 TMEM16A/YFP iodide influx fluorescence, ionomycin; 310,000 tested, 1.2% active; normalized B-score (activity score, 25-100; higher = stronger inhibition) at 10 µM; AID 588511; Q8BHY3;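 active = ratio plate-corrected score three or more library SD toward inhibition, starting fluorescence score within five deviations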;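 also: score derived from kinetic fluorescence span divided by baseline fluorescence per well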
CHT allo act: allosterically activates the human high affinity choline transporter; CHT-expressing cells, membrane potential dye, choline EC20; hits give high values; LV-AA mutant CHT in HEK293 cells; B-score at 10 µM; 310,000 tested, 0.49% active; AID 488977;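 active = initial fluorescence not abnormally high and integrated response B-score, plate-corrected, over 3 SD above library mean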
Kir21 block: blocks the mouse Kir2.1 inward-rectifier potassium channel | P35561 | HEK293-Kir2.1, FluxOR thallium flux fluorescence; hits give low values | B-score at 10 µM | 310,000 tested, 0.85% active;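 active = fluorescence ratio B-score at or below minus 3 SD of library scores, with starting-brightness B-score within 2 SD, cut at about -4.2 in these data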;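 also: channel flux triggered by added potassium and thallium sulfate stimulus; B-score of peak minus minimum fluorescence over baseline after thallium stimulus; more negative B-score means stronger Kir2.1 block with less thallium influx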
ANO1 activ: activators or potentiators of mouse TMEM16A chloride channel | Q8BHY3 | HEK293 TMEM16A/YFP-H148Q/I152L, iodide quench fluorescence; hits give low values | B-score at 10 µM | 340,000 tested, 0.3% active;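 active = fluorescence-ratio B-score plate-corrected deviation score at least 3 library SD below zero, with starting fluorescence score within 5 deviations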;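 also: channel opened by trigger with iodide after compound preincubation; score built on the fluorescence ratio of max minus min over baseline; more negative score means more quench and so TMEM16A activation or potentiation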
CHT block: human CHT choline transport inhibition; Q9GZV3; CHT-expressing cells, membrane potential dye, choline response; hits give low values; B-score at 10 µM; 310,000 tested, 0.86% active; AID 488975;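 active = B-score over 3 SD under the library average, and starting fluorescence ratio not unusually high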;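 also: choline stimulus applied at its EC90 after an EC20 pre-addition; B-score computed on integrated fluorescence ratio after choline addition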
GPR7 antagonist: human neuropeptides B/W receptor 1 antagonism | inhibition, % at 4.4 µM | 290,000 tested, 1.1% active | GPR7-expressing cells, fluorescence antagonist assay | P48145; in the data active = inhibition above about 16%, passing the limit was not always enough;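 also: cells stimulated with the agonist NPW; 0% = agonist with vehicle and 100% = vehicle without agonist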
GPR7 antag cf: human GPR7 antagonism, confirmation assay | shares compounds with GPR7 antagonist | GPR7-expressing cells, calcium fluorescence antagonist mode | inhibition, % at 4.4 µM | 2,400 tested, 52% active; in the data active = inhibition above about 24%;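 also: stimulated with the GPR7 agonist NPW; 0% = agonist plus vehicle and 100% = vehicle alone without agonist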
MCHR1 antagonist: counter-screen for GPR7 antagonists: antagonists of human MCHR1; shares compounds with GPR7 antagonist; MCHR1-expressing cells, fluorescence antagonist assay; inhibition, % at 4.4 µM; 2,400 tested, 62% active; AID 2148; in the data active = inhibition above about 22%;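 also: 0% = vehicle with agonist and 100% = vehicle without agonist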
* = called active by the depositor; i = inactive; · = no result shown.

SMILES	ANO1 block	CHT allo act	Kir21 block	ANO1 activ	CHT block	GPR7 antagonist	GPR7 antag cf	MCHR1 antagonist
CC(C)n1c(-c2ccco2)csc1=Nc1cccnc1	i	i	0.17	i	i	29.6*	36.0*	51.7*
Cc1ccccc1NC(=O)c1cccc(C(=O)Nc2ccccc2C)n1	i	i	-2.3	i	i	32.6*	11.5	36.7*
Cc1ccc(S(=O)(=O)c2ccsc2NC(=O)c2ccccc2)cc1	·	·	·	i	·	·	·	·
Cc1ccc(C)c(NC(=S)NCCN(C2CCCCC2)C2CCCC2)c1	i	i	-0.71	i	i	46.0*	43.6*	35.6*
COc1cc2c3c(c1)C(C)=CC(C)(C)N3C(=O)C2=O	i	i	-2.31	i	i	27.5*	18.9	22.9*
Cc1cccc2c1NC(=O)C2(c1ccc(O)cc1)c1ccc(O)cc1	i	i	-2.31	i	i	67.0*	78.7*	49.2*
O=C(NNC(=O)c1ccc2ccccc2c1)c1cccc(Br)c1	·	·	·	i	·	·	·	·
Cc1ccc(C(=O)N/N=C/c2ccoc2)cc1C	i	i	-0.35	i	i	25.5*	4.0	6.0
CNC(=O)COC(=O)c1[nH]c(C)c(C(C)=O)c1C	i	i	0.16	i	i	-5.3	·	·
CCC(C)(C)n1nnnc1C(c1ccccc1)N1CCN(C2CCCC2)CC1 (stereo not given)	i	i	-1.61	i	i	10.7	·	·
CCOC(=O)CC1C(=O)NCCN1S(=O)(=O)c1ccc(NC(C)=O)cc1 (stereo not given)	i	i	-1.56	i	i	-15.9	·	·
CN1CCN(c2ccccc2NC(=O)COc2ccccc2)CC1	i	i	-2.41	i	i	21.6*	15.4	11.8
Cc1ccc(Cl)cc1NC(=O)COC(=O)CC1CCCCC1	·	·	·	i	·	·	·	·
O=C(NCC1CCCO1)c1cc(-c2ccc(F)cc2)no1 (stereo not given)	i	i	-0.37	i	i	1.1	·	·
C=CCOc1ccccc1CNCCNC(=O)c1nonc1N	i	i	-0.54	i	i	-0.5	·	·
Cc1cc(Cl)ccc1NNC(=O)c1cccs1	i	i	2.12	i	i	22.9*	0.6	3.2
O=C(O)C1CCN(C(=O)c2ccccc2N2C(=O)[C@@H]3Cc4c([nH]c5ccccc45)C(c4cccc(Cl)c4)N3C2=O)CC1 (stereo not given in full)	i	i	2.01	i	i	2.8	·	·
Cc1cccc(-c2cc3nc4c(c(N5CCCC(O)C5)n3n2)CCC4)c1 (stereo not given)	i	i	-0.02	i	i	0.6	·	·
CCN(CC)c1ccc(/C=N/n2c(C)nc3ccccc3c2=O)cc1	i	i	0.01	i	i	-5.2	·	·
O=C(COc1ncnc2scc(-c3ccccc3)c12)NCCN1C(=O)CSC1=O	i	i	0.08	·	i	10.4	·	·
CC1=NN(c2ccccc2)C(c2ccco2)C1 (stereo not given)	·	·	·	i	·	·	·	·
CCCCCn1c(CN2CCN(CCO)CC2)nc2c1c(=O)n(C)c(=O)n2C	i	i	2.22	i	i	-7.5	·	·
O=C(CNS(=O)(=O)c1ccc(Br)s1)NCCc1ccc(Cl)cc1	i	i	-0.51	i	i	25.3*	2.6	33.9*
CCC(=O)N1CCN(c2ccccc2NC(=O)Cc2ccccc2)CC1	i	i	-0.06	i	i	22.3*	15.3	22.0*
O=c1cc2c(nn1Cc1ccc(F)cc1)-c1ccccc1CC2	i	i	-0.81	i	i	34.8*	0.5	10.9
SMILES	ANO1 block	CHT allo act	Kir21 block	ANO1 activ	CHT block	GPR7 antagonist	GPR7 antag cf	MCHR1 antagonist
CCSc1ncc(/C=N/Nc2ccc(Cl)cc2)n1C	i	i	1.93	i	i	24.8*	13.4	40.2*
COC(=O)c1cccc(NC(=O)c2cnccn2)c1	i	i	-1.81	i	i	24.1*	7.8	1.4
O=C(COC(=O)/C=C/c1ccc(Cl)cc1)NCCc1ccccc1	i	i	0.79	i	i	21.3*	-0.9	-0.8
O=C1C2C3c4ccccc4C(c4ccccc43)C2c2nc3ccccc3n21 (stereo not given)	i	i	1.86	i	i	22.1*	7.8	31.7*
Cc1ccc2nc(SCC(=O)Nc3cccc(S(=O)(=O)NC4=NCCCCC4)c3)[nH]c2c1	i	i	0.63	i	i	9.3	·	·
CC(=O)Nc1ccc(SCC(=O)c2cc(C)n(-c3ccccc3)c2C)cc1	i	i	0.07	i	i	13.1	·	·
O=C(/C=C/c1ccc(OC(F)F)cc1)Nc1cccc(S(=O)(=O)N2CCOCC2)c1	i	i	-0.13	i	i	-6.3	·	·
COC(=O)COc1ccc(-c2ccc(F)cc2)cc1C=O	i	i	1.02	i	i	32.8*	31.0*	34.9*
CCOC(=O)c1ccc(-c2cc(C)no2)[nH]1	i	i	1.37	i	i	-7.6	·	·
CSc1ccc2c(c1)N(CCC1CCCCN1C)c1ccccc1S2 (stereo not given)	25*	i	-8.24*	i	i	42.5*	76.4*	83.3*
COc1ccc(C2OC(=O)CC2C(=O)NC2CCCCCC2)cc1OC (stereo not given)	i	i	1.25	i	i	26.4*	-8.9	-1.8
Cc1ccc(S(=O)(=O)/C(=C\N(C)C)c2cnc(Cl)s2)cc1	i	i	-3.31	i	i	-11.6	·	·
NS(=O)(=O)c1ccc2nc(NC(=O)Nc3ccc(F)cc3)sc2c1	i	i	0.01	i	i	33.8*	50.0*	15.4
CCc1ccccc1NC(=O)CSc1nc2ccccc2nc1N1CCOCC1	i	i	-2.46	i	i	26.4*	34.2*	31.3*
CCCCC(CC)CO (stereo not given)	·	·	·	i	·	·	·	·
CSc1ccc(Cn2nnc(C(=O)NCc3ccccc3)c2N)cc1	i	i	-2.13	i	i	36.7*	56.9*	52.3*
